Compound activity (PubChem)
Most compounds without a hit are left out; they make up all but 2.4% or so of the library.
D2 ag-1 – D2 dopamine receptor (human) agonism; HEK293 T-REx D2 cells, calcium flux agonist mode; activation, % at 2 µM; 0.53% of 340,000 active; AID 485358;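 active = activation over 3 SD above normal in the single-dose calcium agonist read, cut at about 30% in these data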
Target sequence (P14416 whole entry, looked up): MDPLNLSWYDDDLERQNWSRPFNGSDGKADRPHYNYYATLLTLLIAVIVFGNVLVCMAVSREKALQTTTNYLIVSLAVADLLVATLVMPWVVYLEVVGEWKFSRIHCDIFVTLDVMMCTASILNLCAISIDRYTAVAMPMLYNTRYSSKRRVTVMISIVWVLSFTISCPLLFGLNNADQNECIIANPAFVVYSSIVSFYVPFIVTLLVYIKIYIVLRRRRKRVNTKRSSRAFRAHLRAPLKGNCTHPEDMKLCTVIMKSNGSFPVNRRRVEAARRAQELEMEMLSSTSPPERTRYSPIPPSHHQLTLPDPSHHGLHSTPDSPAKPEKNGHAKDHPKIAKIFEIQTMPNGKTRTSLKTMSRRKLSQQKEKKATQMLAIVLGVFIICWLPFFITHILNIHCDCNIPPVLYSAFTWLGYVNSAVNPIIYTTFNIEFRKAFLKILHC
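In this primary screen, compounds producing a positive calcium signal within 180 s of addition to tetracycline-induced, force-coupled HEK293 Trex D2 cells are flagged; cells are dye-loaded with a no-wash calcium kit beforehand.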
D2 antagonist – antagonists of human D2 dopamine receptor | P14416 | HEK293 TREx D2 cells, calcium flux, dopamine EC80 | inhibition, % at 10 µM | 2% of 340,000 active | AID 485344; in the data active = inhibition above about 30%; inactive = below that, where a call was filed
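In this primary screen, negative modulation is detected by tracking calcium flux after an EC80 dopamine challenge in inducible HEK293 T-REx D2 cells preexposed to test compound for 180 s.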
B2AR arrestin – beta2AR (human) beta-arrestin recruitment activity; beta-arrestin recruitment to beta2AR, cell-based reporter; Potency, µM (top dose mostly 46.1 µM), hits mostly activators; 0.02% of 330,000 active; AID 492947; active = well fitted activation curve with a large enough effect; inconclusive = small, poorly fitted or top-dose-only effect; note: nearly all actives have a fitted effect of over 65% in size
D2 PAM-1 – potentiates the human D2 dopamine receptor allosterically; P14416; DiscoveRx D2 beta-arrestin cells, luminescence, 90 min; 100% = 57 uM dopamine signal; potentiation, % (test concentration not listed); 0.23% of 360,000 active; AID 624464; in the data active = potentiation above about 50%; inconclusive = mostly about 30% to 49%
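D2 cells co-treated with compound plus 50 nM dopamine (EC20) for 90 min at 37 deg C to detect potentiation. Beta-arrestin recruitment was read as enzyme-fragment luminescence after 1 h at ambient temperature. Full response was set by 57 uM dopamine.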
D2 PAM-2 – positively modulates the human D2 dopamine receptor allosterically. 0.34% of 340,000 active. HEK293 T-REx D2, calcium flux, EC20 dopamine potentiation. P14416. potentiation, % at 10 µM. AID 485347;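 active = potentiation over 3 SD above the plate norm, cut at about 30% in these data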
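Primary screen. Calcium kinetics in induced HEK293 T-REx D2 cells: compound pre-addition 180 s, EC20 dopamine, 180 s more.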
D2 ag-2 – agonists of human D2 dopamine receptor (beta-arrestin); P14416; DiscoveRx PathHunter D2 beta-arrestin, luminescence, 90 min; 100% = 57 uM dopamine signal; activation, % (no concentration beside the values); 0.084% of 360,000 active; in the data active = activation above about 40%; inconclusive = between about 15% and that limit
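Agonist mode: compounds alone added to overnight-plated D2 PathHunter cells for 90 min at 37 C, with 57 uM final dopamine (EC100) defining full response. Beta-arrestin recruitment detected by chemiluminescent reagent, read after 1 h at ambient temperature.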
Numbers stand for hits; n = inactive; u = inconclusive; x = not tested or not shown.

SMILES	D2 ag-1	D2 antagonist	B2AR arrestin	D2 PAM-1	D2 PAM-2	D2 ag-2
Cc1ccc(N=c2c([N+](=O)[O-])nn(-c3ccc4c(c3)OCCO4)n2O)cc1F	n	n	n	57.6	n	u
Cc1cc(C(N)=O)c2ccccc2n1	n	50	n	n	n	n
O=C(C1=C(Nc2ccccc2)c2ccccc2S(=O)(=O)N1)c1ccccc1	n	40	n	n	n	n
Cc1cc(OCCCCNC(C)C)cc(C(C)C)c1	n	n	n	n	n	n
CC(=O)c1ccc(NC(=O)CN2CCN(CC(=O)Nc3ccc(C(C)=O)cc3)CC2)cc1	n	n	n	n	n	n
Cc1ccc(/C=C/C(=O)c2cc(Br)ccc2OC(=O)c2ccco2)cc1	n	35	n	n	n	n
Cc1cc2c(cc1C)NC(c1c(C)n(C)n(-c3ccccc3)c1=O)C1=C(CC(C)(C)CC1=O)N2 (stereo not drawn)	34.4	n	n	n	n	n
O=C(c1ccccc1Cl)N1CCNCC1	n	n	n	n	n	n
C/C(=N\OCc1cccc(C(=O)O)c1)c1ccc(Cl)cc1	n	55.7	n	n	n	n
COC(=O)c1ccccc1-c1c2ccc(=N)cc-2oc2cc(N)ccc12	97	77	n	n	n	n
O=C(O)/C=C/c1ccc([N+](=O)[O-])o1	n	n	n	n	n	n
O=C1CCCCCC1C1(O)C(=O)Nc2ccccc21 (stereo not drawn)	n	n	n	n	42	n
Cc1ccc(N2C(=O)C(Cl)=C(Nc3c(C)n(C)n(-c4ccccc4)c3=O)C2=O)cc1	n	32	n	n	n	n
Cc1cnc(C(=O)NCc2ccc(Cl)cc2Cl)cn1	n	n	n	n	n	n
CC(C)(C)CC(=O)Nc1nnc(SCC(=O)NC2CCCCC2)s1	n	n	n	n	n	n
Cc1cc2nc(/C(C#N)=C/c3ccncc3)[nH]c2cc1C	n	36	n	n	n	n
COc1ccc(CCNS(=O)(=O)c2cccc(F)c2)cc1OC	n	n	n	n	n	n
OC(CCCN1CCCCC1)(c1ccccc1)c1ccccc1	n	80.1	n	n	n	n
Cc1cc(C)cc(N(CC(=O)NC2CCCC2)C(=O)CCC(=O)Nc2nc(C)cs2)c1	n	n	n	n	n	n
CCN(C(C)=O)c1cnc(C=NNC(N)=S)c2ccccc12	x	x	x	57	x	u
CCN(CC)S(=O)(=O)c1ccc(OC)c(NC(=O)c2ccc(-n3cncn3)c([N+](=O)[O-])c2)c1	n	n	n	n	n	n
Fc1ccc2c(c1)Sc1ccc(Cl)cc1CC2N1CCN(CCC2OCCO2)CC1 (stereo not drawn)	x	x	x	n	x	n
CCOC(=O)C1CCCN(C(=O)Cc2c(F)cccc2Cl)C1 (stereo not drawn)	n	n	n	n	n	n
CCOc1ccc(C2C(=O)N(C3CCCCCC3)CC(=O)N2CCc2ccc(Cl)cc2)cc1OC (stereo not drawn)	n	x	x	x	n	x
CCn1c(=O)cc(OCC(=O)NCCCN2CC(C)CC(C)C2)c2ccccc21 (stereo not drawn)	n	58	n	n	n	n
SMILES	D2 ag-1	D2 antagonist	B2AR arrestin	D2 PAM-1	D2 PAM-2	D2 ag-2
CCOC(=O)c1cccc(Nc2ncnc3ccccc23)c1	n	n	n	n	34	n
CCN1C(=O)[C@H]2[C@@H](c3ccc(-c4ccc(C(C)=O)cc4)c(OC)c3)N[C@@](Cc3ccccc3)(C(=O)OC)[C@H]2C1=O	n	32.1	n	n	n	n
COc1ccc(NC2CCCN(C(=O)COc3ccc(C(C)=O)cc3)C2)cc1 (stereo not drawn)	x	x	x	n	x	n
O=C(/C=C/c1ccco1)Nc1ccc(Oc2ccc(Cl)cc2)cc1	x	x	n	n	x	n
CCO[C@@H]1OC(C(=O)NC2CC2)=C[C@H](c2coc3ccccc3c2=O)[C@H]1CCCO	x	x	x	n	x	n
COc1cccc(NC(=S)NC2CC(C)CC(C)(C)C2)c1 (stereo not drawn)	x	x	x	n	x	n
CCOC(=O)N1CCN(c2nnnn2-c2ccccc2)CC1	x	x	n	n	n	n
Cc1cc(N2CC(=O)N(CCc3ccccc3)C(=O)C2)n2ncnc2n1	n	32	x	n	n	n
CC1=C(C)CC(C(=O)Nc2nc(-c3ccc(C)cc3C)c(C)s2)C(C(=O)O)C1 (stereo not drawn)	n	n	n	60	n	n
Cc1ccc(S(=O)(=O)Nc2cccc(-c3ccc(N4CCCCCC4)nn3)c2)c(C)c1	n	n	n	n	n	n
O=C(N/N=C/c1cn(CC(=O)N2CCOCC2)c2ccccc12)c1cccnc1	n	n	n	n	n	n
CCOC(=O)c1c(NC(=O)CN2C(=O)NC3(CCCC3)C2=O)sc(C)c1CC	n	n	n	n	n	n
Cn1c(=O)c2c(nc(OCc3cccnc3)n2Cc2c(F)cccc2Cl)n(C)c1=O	n	43.3	n	n	x	n
O=c1c2ccccc2[nH]c(=S)n1CCCN1CCN(c2ccccc2)CC1	n	n	n	u	n	u
NC(=O)c1ccc(N2CCN(c3ccccc3F)CC2)c([N+](=O)[O-])c1	n	n	n	n	41	n
CC(C)c1ccc(/C=C/C(=O)CCC(=O)O)cc1	n	n	n	n	n	n
Cc1ccccc1C(=O)OCCN(C)Cc1ccccc1	n	32	n	n	n	n
CSc1ccc(/C=C(/Sc2nnc(-c3ccccc3)o2)C(=O)O)cc1	n	n	n	n	n	n
COCCNCCOc1ccccc1-c1ccccc1	n	n	n	n	n	n
CC(=O)Nc1ccc(S(=O)(=O)N2CCN(Cc3ccccc3[N+](=O)[O-])CC2)cc1	n	n	n	n	38.1	n
COCC(=O)OC1CCn2c1nc1c2C(=O)C(C)=C(NC(C)=O)C1=O (stereo not drawn)	x	x	x	87	x	u
CCN(CC)c1ccc(NC(=O)C2CC(=O)N(Cc3ccccc3)C2)cc1 (stereo not drawn)	n	n	n	n	n	n
Cc1cc(NC(=O)CSCC(=O)N2CCN(c3cccc(C(F)(F)F)c3)CC2)no1	n	n	n	n	n	n
CC(=O)N1CCN(C(=O)c2cc(S(=O)(=O)N3CCN(c4ccccc4)CC3)ccc2Cl)CC1	n	n	n	u	49.1	n
CC(C)(C)NC(=O)C(c1ccco1)N(C(=O)Cn1nnc(-c2ccc(F)cc2)n1)c1ccccc1 (stereo not drawn)	x	x	x	n	x	n
